# Compounds with a hit are over-represented: about 1.2% of the library has one in this group of screens.
# RAD52 inh – RAD52 DNA annealing inhibitors, primary screen, biochemical, FRET, single point, set 2 | DNA repair protein RAD52 homolog (Homo sapiens), P43351 | inhibition, % at 18.7 µM | recombinant RAD52 DNA annealing, FRET fluorescence | AID 651710, 2012 | 0.46% of 360,000 active;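 active = every replicate showing at least 50% inhibition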
# AF4-AF9 inh – inhibitors of AF4 peptide binding to AF9, primary screen, biochemical, AlphaScreen, biotin-AF4 peptide, FLAG-AF9, single point | 0.47% of 350,000 active | AID 651704, 2012 | inhibition, % at 10 µM | Protein AF-9 (Homo sapiens), P42568;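 active = every replicate reaching a set inhibition limit, whatever the replicate mean, cut at about 25% in these data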;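 note: 0% = plate neutral control median and 100% = total signal loss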
# N-glyco inh – increase of ERlucT glycosylation luciferase signal, primary screen, N-linked glycosylation inhibitor project, D54 ERlucT cells, luminescence, set 2 | D54 ERlucT glycosylation luciferase reporter, 24 h; percent of 100 nM tunicamycin response | reporter increase, % at 12.5 µM | 0.23% of 360,000 active | AID 588692, 2011;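 active = mean luciferase reporter signal, scaled so untreated is 0 and the glycosylation-blocking control 100, at or above a set limit in every replicate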;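 note: luciferase carries N-glycosylation sites so blocking glycosylation raises the light; 0% = median of neutral control wells and 100% = median of 100 nM tunicamycin wells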
# Casp6 inh – human caspase-6 inhibitors, primary screen, biochemical, VEID-R110 fluorescence, single point, set 2; P55212; purified caspase-6, Z-VEID-R110 cleavage fluorescence; inhibition, % at 12.5 µM; 0.53% of 350,000 active; AID 686996, 2013;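 active = mean inhibition across replicates at least about 35%, with every replicate also reaching that limit, limit read from the data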;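 note: 0% = median of neutral control wells and 100% = no fluorescence left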
# Target sequence (P55212 24-179 limits assumed): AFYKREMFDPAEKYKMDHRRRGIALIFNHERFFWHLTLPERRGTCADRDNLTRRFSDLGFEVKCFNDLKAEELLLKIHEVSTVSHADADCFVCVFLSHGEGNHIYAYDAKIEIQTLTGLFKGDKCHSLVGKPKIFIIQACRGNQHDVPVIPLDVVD
# Target sequence (P55212 194-293 limits assumed): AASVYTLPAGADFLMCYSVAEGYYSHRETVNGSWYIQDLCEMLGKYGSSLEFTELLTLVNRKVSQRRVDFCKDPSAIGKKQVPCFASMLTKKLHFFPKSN
# RAD54 inh – inhibitors of human RAD54 branch migration, primary screen, biochemical, fluorescence, single point; DNA repair and recombination protein RAD54-like (Homo sapiens), Q92698; RAD54 Holliday junction branch migration, FAM/BHQ fluorescence; inhibition, % at 10.4 µM; 0.14% of 360,000 active; AID 602329, 2012;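 active = mean normalized replicate activity at least 40 and at least half of replicates scoring 40 or more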;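 note: 0% = median of neutral control wells and 100% = median of positive control wells; inhibitors cause a drop in the FAM fluorescence signal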
# An asterisk follows results filed as active; i = inactive; ? = inconclusive; · = not tested or not shown.
SMILES,RAD52 inh,AF4-AF9 inh,N-glyco inh,Casp6 inh,RAD54 inh
NC1=NC(=O)/C(=C\c2ccco2)S1,-20,-7,3,63*,·
CCN1CCN(CCCNC(=O)CS(=O)(=O)Cc2nc(-c3ccccc3C)oc2C)CC1,-12,2,2,-36,-14
CC(=O)OCC1=C(C(=O)O)N2C(=O)[C@@H](NC(=O)Cc3ccccc3)[C@H]2SC1,0,-11,3,4,10
COc1cc(C(=O)OCC#N)ccc1OCc1c(C)noc1C,-14,1,31*,2,5
CC(CN1CCCCC1)C(=O)NNC(=O)C12CC3CC(CC(C3)C1)C2 (centres undefined),1,2,3,43*,0
COCC(=O)N1CC2(CN(Cc3ccccc3Cl)C2)c2c([nH]c3cc(OC)ccc23)[C@@H]1CO,·,2,·,·,·
C[C@H](CO)N1C[C@H](C)[C@@H](CN(C)C(=O)[C@H](Cc2ccccc2)N(C)C)OCc2ccccc2-c2c(n(C)c3ccccc23)C1=O,11,37*,·,1,2
COc1cccc(S(=O)(=O)N(C)C[C@H]2Oc3cc(C#CCN(C)C)ccc3S(=O)(=O)N([C@H](C)CO)C[C@@H]2C)c1,-5,5,·,-2,-10
CC(C)NC(=O)N(C)C[C@H]1Oc2cc(C#CC3CC3)ccc2S(=O)(=O)N([C@@H](C)CO)C[C@H]1C,2,-2,·,1,-25
CO[C@H]1CN(C)C(=O)c2ccc(NC(=O)Nc3cccc(Cl)c3)cc2OC[C@@H](C)NC[C@@H]1C,24,10,·,-4,8
CC(CCc1ccccc1)NC(=O)c1ccc(NC(=O)c2cccc(Br)c2)cc1 (centres undefined),·,·,-4,·,-2
O=C(N/N=C\c1ccc(CNS(=O)(=O)c2ccccc2)o1)C(=O)Nc1ccc(F)cc1,-3,-4,1,0,-3
CCNC(=O)C[C@@H]1CC[C@@H]2[C@@H](COc3ccc(NS(C)(=O)=O)cc3C(=O)N2C)O1,11,-2,·,0,7
CN(CCc1ccccc1)C(=O)c1ccc(NC(=O)Cc2ccc(NC(=O)C3CCN(C(=O)C4CCC4)CC3)cc2)cc1,-13,28*,2,-3,-11
CNC(=O)C[C@@H]1CC[C@H]2[C@@H](COc3ccc(NC(=O)c4cccc(F)c4)cc3C(=O)N2C)O1,-1,-2,·,0,-7
Cn1nc(C(F)(F)F)c(/C=N/OC(=O)c2ccccc2Cl)c1SCc1ccc(Cl)cc1,·,·,61*,·,1
COc1ccc(-c2cnc3c(NC(C)=O)cc(-c4cccc(C(=O)NCCO)c4)cn23)cc1OC,0,-3,0,6,5
C[n+]1cccc2ccc3c(c21)OC(N)=C(C#N)C3c1ccccc1 (centres undefined),6,-2,-2,38*,7
COc1ccc(CN(C)C[C@@H]2OCCCC[C@H](C)Oc3ccc(NC(=O)Nc4ccc5c(c4)OCO5)cc3C(=O)N([C@H](C)CO)C[C@H]2C)cc1,47,25*,·,2,5
Fc1ccc(C2CCNCC2COc2ccc3c(c2)OCO3)cc1 (centres undefined),21,32*,1,-2,5
O=C(N[C@H]1CC[C@@H](CCNS(=O)(=O)c2ccc(Cl)cc2)O[C@H]1CO)c1ccccn1,-13,0,·,-2,-3
NC(=O)CC(NC(=O)Cc1ccc(Br)cc1)c1ccc(NC2CCC2)c([N+](=O)[O-])c1 (centres undefined),-6,-1,39*,2,-4
O=C(O)CN1C(=O)/C(=C\c2cc(Br)ccc2OCc2ccc(Cl)cc2Cl)SC1=S,-18,·,2,86*,3
CN1C(=O)/C(=C/c2ccc(OCc3cccc(F)c3)cc2)NC1=S,-17,-3,-3,-1,-9
COc1cccc(C(=O)OCC(=O)Nc2sc3c(c2C(N)=O)CCC3)c1O,-24,-2,3,41*,5
SMILES,RAD52 inh,AF4-AF9 inh,N-glyco inh,Casp6 inh,RAD54 inh
CC(C)C#Cc1ccc2c(c1)O[C@H](CN(C)Cc1cncnc1)[C@H](C)CN([C@H](C)CO)S2(=O)=O,7,2,·,0,1
CC1=CN2C(=N)/C(=C/c3ccc([N+](=O)[O-])o3)C(=O)N=C2S1,i,4,2,37*,·
C[C@@H]1CN([C@@H](C)CO)C(=O)Cc2cc(N(C)C)ccc2O[C@H]1CN(C)Cc1ccc(-c2ccccc2)cc1,7,74*,·,-1,-8
COc1ccccc1S(=O)(=O)N[C@@H]1CC[C@@H](CCNC(=O)C2CCCC2)O[C@H]1CO,9,-16,·,-2,-2
O=C(Cc1ccc([N+](=O)[O-])cc1)c1c(O)cc(O)cc1O,0,-3,1,41*,-1
COc1ccc2c3c([nH]c2c1)[C@@H](CO)N(Cc1ccccc1OC)CC31CN(S(=O)(=O)c2ccccc2)C1,-14,-1,·,-1,·
C[C@@H]1CCCCO[C@@H](CN(C)C(=O)Nc2ccc(C(F)(F)F)cc2)[C@@H](C)CN([C@H](C)CO)C(=O)c2cc(NC(=O)C3CCCCC3)ccc2O1,-8,-1,·,-1,6
CC1C(=NO)C(C)C(c2ccc(N(C)C)cc2)NC1c1ccc(N(C)C)cc1 (centres undefined),-4,43*,4,0,4
CCn1c(/C=C\c2ccccc2C)nc2ccccc2c1=O,-5,31*,0,1,3
Cc1ccc(S(=O)(=O)/N=C2\C=C(Nc3cccc(C(=O)O)c3)C(=O)c3ccccc32)cc1,2,8,2,99*,5
C[C@H]1CN([C@@H](C)CO)C(=O)Cc2cc(NC(=O)CCC(F)(F)F)ccc2O[C@H]1CN(C)S(=O)(=O)c1ccc(F)cc1,-1,-2,40*,0,-1
Cn1cc(C(=O)N/N=C/C(Br)=C\c2ccccc2)ccc1=O,·,·,?,·,-7
O=C(CCCN1C(=O)/C(=C/c2ccco2)SC1=S)Nc1ccccc1C(=O)O,-288,·,0,62*,·
CCC(=O)N1CC(=O)N2[C@H](CO)[C@H](c3ccc(C#CCc4ccccc4)cc3)[C@@H]2C1,-17,-2,·,-2,·
COc1ccc(NC(=O)Nc2ccc3c(c2)CC(=O)N([C@H](C)CO)C[C@@H](C)[C@H](CN(C)S(=O)(=O)c2c(C)noc2C)O3)cc1,10,7,·,-1,-1
O=C(O)CCCC(=O)OCCCc1cc2ccccc2c(=O)o1,-8,-2,·,37*,·
Cn1cccc1CNC(=S)Nc1ccccc1Cl,-2,5,2,2,·
O=C(Nc1cc([N+](=O)[O-])ccc1O)c1ccc2c(c1)C(=O)N(Cc1ccco1)C2=O,0,0,-2,42*,-7
